Results from PubChem BioAssay (Tox21).
Inconclusive results are not listed. Where a call stands in place of a potency, no number is given. Activity calls are given as the source filed them. Unless noted, the call rests on the fitted dose curve.

Tests used:
[1] = Nuclear factor erythroid 2-related factor 2/antioxidant responsive element (Nrf2/ARE) small molecule agonists: qHTS cell viability counter screen in human keratinocytes (AID 1919968; active means well fitted curve in the direction sought with a large enough effect in the repeat runs; an effect the other way counts as inactive or inconclusive; further: nearly all actives have a fitted effect of over 55% in size; further: potency means the concentration at half of the fitted maximal effect)
Outline: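 KeratinoSens cells (HaCaT keratinocytes stably carrying an ARE-luciferase reporter) were seeded at 1,500 cells/well and rested 5 h at 37 C/5% CO2. They were then exposed to compounds in DMSO for 23 h. Viability was read by CellTiter-Fluor fluorescence after 1 h.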

[2] = biological target: Gonadotropin-releasing hormone receptor (Homo sapiens) (UniProt P30968); assay: Human gonadotropin-releasing hormone receptor (GnRHR) small molecule agonists, calcium flux assay in GnRHR-HEK293 cells (AID 1920063); further: nearly all actives have a fitted effect of over 35% in size
Outline: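 HEK293 cells stably expressing human GnRHR were plated 18 h at 37 °C, loaded with calcium dye 1 h at 37 °C, then given compound in agonist mode; fluorescence (Ex/Em 480/540) read kinetically for 3 min at 1 s intervals.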

[3] = biological target: KiSS-1 receptor (Homo sapiens) (UniProt Q969F8); assay: Human kisspeptin (KISS1R) small molecule agonists, calcium flux assay in KISS1R-HEK293 cells (AID 1920064; active means well fitted curve in the direction sought with a large enough effect in the repeat runs; an effect the other way counts as inactive or inconclusive)
Outline: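 HEK293 cells stably expressing human KISS1R were plated 18 h at 37 °C, loaded with calcium dye for 1 h at 37 °C, then given compound by pin tool. Fluorescence (Ex/Em 480/540) was read kinetically for 3 min.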

[4] = G protein-coupled receptor (GPCR) small molecule agonists, calcium flux assay: HEK293 wild type cell line counter screen (AID 1920065)
Outline: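 Cells were plated and cultured 18 h at 37 C/5% CO2, then loaded with calcium dye for 1 h at 37 C. Compounds in DMSO were pin-transferred in agonist mode, and fluorescence (Ex/Em 480/540) was read kinetically for 3 min at 1 s intervals.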

[5] = p53 small molecule agonists, cell-based qHTS assay with human liver microsomes (AID 1963577);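 further: p53 response element beta-lactamase reporter cells with liver microsomes plus NADPH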
Outline: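 With metabolic activation: human liver microsomes (0.5 mg/mL final) plus NADPH (0.5 mg/mL final) added alongside compounds to p53RE-bla cells; 16 h 37 C exposure; beta-lactamase read by LiveBLAzer fluorescence.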

[6] = p53 small molecule agonists, cell-based qHTS assay with rat liver microsomes (AID 1963578)
Outline: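 Metabolic activation by rat liver microsomes and NADPH, each 0.5 mg/mL final, added right after compounds to p53RE-bla reporter cells (4,000/well, plated 5 h earlier). 16 h at 37 C, then LiveBLAzer substrate for 2 h at room temperature in the dark; fluorescence read-out.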

[7] = p53 small molecule agonists, cell-based qHTS assay with human liver microsomes: qHTS cell viability counter screen (AID 1963579); further: nearly all actives have a fitted effect of over 45% in size; further: potency means the concentration at half of the fitted maximal effect
Outline: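 Metabolic activation used human liver microsomes and NADPH, both 0.5 mg/mL final, over 16 hours at 37 C on p53RE-bla cells (4,000/well). Cytotoxicity measured by CellTiter-Glo luminescence, 30 min at room temperature.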

[8] = p53 small molecule agonists, cell-based qHTS assay with rat liver microsomes: qHTS cell viability counter screen (AID 1963580); further: nearly all actives have a fitted effect of over 45% in size
Outline: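 In HCT-116 cells carrying a p53 response element-bla reporter, compounds were metabolically activated in situ by rat liver microsomes with NADPH over 16 h. Cell ATP content then served as the cytotoxicity measure.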

[9] = p53 small molecule agonists, cell-based qHTS assay: qHTS cell viability counter screen (AID 1963581); further: nearly all actives have a fitted effect of over 45% in size; further: potency means the concentration at half of the fitted maximal effect
Outline: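 p53RE-bla HCT-116 cells were exposed to compounds for 16 h at 37 C; after the beta-lactamase FRET read in the same wells, CellTiter-Glo was added and luminescence (intracellular ATP) read after 30 min at room temperature.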

[10] = p53 small molecule agonists, cell-based qHTS assay (AID 1963582; active means well fitted activation curve with a large enough effect in the signal ratio in the repeat runs, not every such curve was filed as active; the % refers to the signal ratio; further: potency means the concentration at half of the fitted maximal effect)
Outline: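 p53RE-bla beta-lactamase reporter cells rested 5 h at 37 C/5% CO2, then received compounds in DMSO by pin transfer and were incubated 16 h at 37 C. LiveBLAzer B/G FRET substrate was loaded for 2 h at room temperature before fluorescence reading.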

[11] = biological target: 5-hydroxytryptamine receptor 2A (Homo sapiens) (UniProt P28223); assay: 5-hydroxytryptamine receptor 2A (HTR2A) small molecule antagonists, cell-based qHTS assay (AID 1963586); further: nearly all actives have a fitted effect of over 45% in size; further: potency means the concentration at half of the fitted maximal effect
Outline: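 Antagonist-mode intracellular calcium assay: DOI (4 nM) added after 5 min compound pre-incubation at room temperature to dye-loaded HTR2A-CHO cells. Fluorescence followed for 3 min, sampled every second.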

[12] = biological target: 5-hydroxytryptamine receptor 2A (Homo sapiens) (UniProt P28223); assay: 5-hydroxytryptamine receptor 2A (HTR2A) small molecule agonists, cell-based qHTS assay (AID 1963587); further: nearly all actives have a fitted effect of over 30% in size
Outline: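 HTR2A-CHO cells, plated 18 h at 37 C/5% CO2, dye-loaded 1 h at 37 C; compounds in DMSO added by pin tool (agonist mode). Intracellular calcium flux read as kinetic fluorescence on FDSS over 2 min at 1 s intervals.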

[13] = biological target: Muscarinic acetylcholine receptor M1 (Homo sapiens) (UniProt P11229); assay: Cholinergic receptor muscarinic 1 (CHRM1) small molecule antagonists, cell-based qHTS assay (AID 1963588); further: nearly all actives have a fitted effect of over 40% in size
Outline: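 CHRM1-CHO calcium-flux assay, antagonist mode. Cells were seeded 18 h, dye-loaded 1 h at 37 C and given compound for 5 min at RT, then acetylcholine was added at 50nM. FDSS fluorescence was read 3 min; 15 concentrations, three runs.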

[14] = biological target: Muscarinic acetylcholine receptor M1 (Homo sapiens) (UniProt P11229); assay: Cholinergic receptor muscarinic 1 (CHRM1) small molecule agonists, cell-based qHTS assay (AID 1963589); further: nearly all actives have a fitted effect of over 35% in size
Outline: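 CHO cells stably expressing human CHRM1, seeded 18 h at 37 C/5% CO2, dye-loaded 1 h at 37 C, then given compound in agonist mode; intracellular calcium fluorescence read kinetically at 1 s intervals. Fifteen concentrations, three independent runs.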

[15] = cAMP Responsive Elements (CRE) small molecule agonists, cell-based qHTS assay (AID 1963590)
Outline: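 CRE-bla HEK 293T cells in DMEM with 10% dialyzed FBS, NEAA, pyruvate and 25 mM HEPES were plated 18 h at 37 C/5% CO2, then exposed to compounds in DMSO for 3 h before LiveBLAzer B/G FRET substrate addition.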

[16] = biological target: Beta-2 adrenergic receptor (Homo sapiens) (UniProt P07550); assay: Adrenergic beta2 receptor (ADRB2) small molecule antagonists, cell-based qHTS assay (AID 1963592); further: series mostly up to about 92 µM; nearly all actives have a fitted effect of over 50% in size
Outline: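 Cells (CHO, stable ADRB2 overexpression) incubated 18-20hr at 37C; compounds added from DMSO; agonist mix (1nM isoproterenol, 100uM IBMX, 25uM Ro-20-1724) added; 0.5hr RT; d2-cAMP and anti-cAMP-cryptate added; 1hr RT; 665/615 nm read.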

[17] = biological target: D(2) dopamine receptor (Homo sapiens) (UniProt P14416); assay: Dopamine D2 receptor (DRD2) small molecule agonists, cell-based qHTS assay (AID 1963594); further: nearly all actives have a fitted effect of over 35% in size
Outline: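 HEK293 cells stably expressing DRD2 were cultured 24 h at 37 C, then given Ro20-1724 (0.1 mM final) and compounds for 10 min at room temperature. NKH477 (200nM) was then added for 30 min. cAMP was read by HTRF.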

[18] = biological target: D(2) dopamine receptor (Homo sapiens) (UniProt P14416); assay: Dopamine D2 receptor (DRD2) small molecule antagonists, cell-based qHTS assay (AID 1963595; active means well fitted inhibition curve with a large enough effect in the signal ratio in the repeat runs, with a control signal flat; the % refers to the signal ratio)
Outline: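 Antagonist mode in DRD2-HEK293 cells: after compound addition with 0.1 mM Ro20-1724, cells received quinpirole (12 nM) and NKH477 (200 nM) for 30 min at room temperature; HTRF cAMP read after 1 h detection.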

[19] = cAMP Responsive Elements (CRE) small molecule antagonists, cell-based qHTS assay (AID 1963591; active means well fitted inhibition curve with a large enough effect in the signal ratio in the repeat runs, not every such curve was filed as active; the % refers to the signal ratio; further: potency means the concentration at half of the fitted maximal effect)
Outline: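 CRE-bla HEK293T cells were plated 18 h at 37 °C/5% CO2, pinned with compound in DMSO, then stimulated with NKH477 at 0.25 uM final for 3 h. LiveBLAzer B/G FRET substrate was added and plates incubated 2 h at room temperature.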

[20] = biological target: Beta-2 adrenergic receptor (Homo sapiens) (UniProt P07550); assay: Adrenergic beta2 receptor (ADRB2) small molecule agonists, cell-based qHTS assay (AID 1963593);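 further: CHO cells stably overexpressing human ADRB2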
Outline: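 CHO cells stably over-expressing ADRB2 were plated overnight at 37C, then dosed with compounds plus a stimulation mix containing 100uM IBMX and 25uM Ro-20-1724 for 0.5hr at room temperature. cAMP was measured by HTRF competition, 1hr.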

Chain of Beta-2 adrenergic receptor (Homo sapiens) (P07550 whole entry, looked up): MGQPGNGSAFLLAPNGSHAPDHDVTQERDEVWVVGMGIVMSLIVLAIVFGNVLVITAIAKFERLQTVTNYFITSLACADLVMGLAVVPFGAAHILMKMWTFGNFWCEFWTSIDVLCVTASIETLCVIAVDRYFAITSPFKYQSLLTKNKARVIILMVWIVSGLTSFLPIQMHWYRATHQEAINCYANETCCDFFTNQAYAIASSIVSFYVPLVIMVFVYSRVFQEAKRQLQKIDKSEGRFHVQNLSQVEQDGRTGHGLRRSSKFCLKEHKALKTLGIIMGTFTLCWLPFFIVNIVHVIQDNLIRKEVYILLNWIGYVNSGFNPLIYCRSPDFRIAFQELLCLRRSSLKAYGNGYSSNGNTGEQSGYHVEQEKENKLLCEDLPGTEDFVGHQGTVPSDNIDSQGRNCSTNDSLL
Chain of KiSS-1 receptor (Homo sapiens) (Q969F8 whole entry, looked up): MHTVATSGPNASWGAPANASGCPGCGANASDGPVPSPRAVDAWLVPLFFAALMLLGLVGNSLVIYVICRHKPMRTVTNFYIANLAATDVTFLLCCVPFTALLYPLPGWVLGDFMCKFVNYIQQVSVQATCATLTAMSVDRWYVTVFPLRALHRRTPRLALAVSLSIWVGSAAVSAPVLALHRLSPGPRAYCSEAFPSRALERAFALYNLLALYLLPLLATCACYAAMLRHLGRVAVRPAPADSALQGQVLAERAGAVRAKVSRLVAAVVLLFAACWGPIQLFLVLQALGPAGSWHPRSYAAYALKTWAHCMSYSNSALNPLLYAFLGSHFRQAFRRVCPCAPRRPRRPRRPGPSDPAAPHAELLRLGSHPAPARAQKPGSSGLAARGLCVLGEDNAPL
Chain of 5-hydroxytryptamine receptor 2A (Homo sapiens) (P28223 whole entry, looked up): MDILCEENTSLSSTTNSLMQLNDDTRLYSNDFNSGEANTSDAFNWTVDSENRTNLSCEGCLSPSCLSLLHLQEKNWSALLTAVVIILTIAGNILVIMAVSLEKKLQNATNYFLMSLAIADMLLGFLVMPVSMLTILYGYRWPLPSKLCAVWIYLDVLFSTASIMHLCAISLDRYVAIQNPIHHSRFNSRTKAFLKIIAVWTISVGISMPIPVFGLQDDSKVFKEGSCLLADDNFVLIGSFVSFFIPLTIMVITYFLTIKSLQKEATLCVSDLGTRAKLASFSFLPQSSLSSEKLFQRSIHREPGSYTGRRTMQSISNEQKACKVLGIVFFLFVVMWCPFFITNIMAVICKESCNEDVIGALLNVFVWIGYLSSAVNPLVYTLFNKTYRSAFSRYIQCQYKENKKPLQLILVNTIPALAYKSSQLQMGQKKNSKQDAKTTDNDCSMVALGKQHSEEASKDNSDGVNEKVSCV
Chain of D(2) dopamine receptor (Homo sapiens) (P14416 whole entry, looked up): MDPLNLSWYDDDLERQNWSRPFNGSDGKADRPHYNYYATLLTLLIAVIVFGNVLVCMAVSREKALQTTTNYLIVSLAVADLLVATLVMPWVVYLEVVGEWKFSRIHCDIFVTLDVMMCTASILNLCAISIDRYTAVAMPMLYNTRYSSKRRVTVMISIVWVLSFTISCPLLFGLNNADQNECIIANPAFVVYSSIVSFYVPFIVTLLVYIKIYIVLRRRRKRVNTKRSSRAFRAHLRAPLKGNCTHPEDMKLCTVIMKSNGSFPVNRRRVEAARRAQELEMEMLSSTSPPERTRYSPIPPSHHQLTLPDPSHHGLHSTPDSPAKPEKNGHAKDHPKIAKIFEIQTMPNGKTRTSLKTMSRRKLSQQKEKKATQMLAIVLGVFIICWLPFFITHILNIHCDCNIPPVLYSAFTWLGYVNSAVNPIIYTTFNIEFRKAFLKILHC
Chain of Gonadotropin-releasing hormone receptor (Homo sapiens) (P30968 whole entry, looked up): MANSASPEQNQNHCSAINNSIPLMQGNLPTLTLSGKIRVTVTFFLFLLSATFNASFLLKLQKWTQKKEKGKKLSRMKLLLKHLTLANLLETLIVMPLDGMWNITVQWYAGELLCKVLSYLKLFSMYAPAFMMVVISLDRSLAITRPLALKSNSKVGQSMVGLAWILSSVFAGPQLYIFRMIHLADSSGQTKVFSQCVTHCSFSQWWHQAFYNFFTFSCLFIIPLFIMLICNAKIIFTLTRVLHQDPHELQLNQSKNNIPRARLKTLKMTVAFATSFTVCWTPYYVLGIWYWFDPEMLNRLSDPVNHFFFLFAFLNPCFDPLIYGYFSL
Chain of Muscarinic acetylcholine receptor M1 (Homo sapiens) (P11229 whole entry, looked up): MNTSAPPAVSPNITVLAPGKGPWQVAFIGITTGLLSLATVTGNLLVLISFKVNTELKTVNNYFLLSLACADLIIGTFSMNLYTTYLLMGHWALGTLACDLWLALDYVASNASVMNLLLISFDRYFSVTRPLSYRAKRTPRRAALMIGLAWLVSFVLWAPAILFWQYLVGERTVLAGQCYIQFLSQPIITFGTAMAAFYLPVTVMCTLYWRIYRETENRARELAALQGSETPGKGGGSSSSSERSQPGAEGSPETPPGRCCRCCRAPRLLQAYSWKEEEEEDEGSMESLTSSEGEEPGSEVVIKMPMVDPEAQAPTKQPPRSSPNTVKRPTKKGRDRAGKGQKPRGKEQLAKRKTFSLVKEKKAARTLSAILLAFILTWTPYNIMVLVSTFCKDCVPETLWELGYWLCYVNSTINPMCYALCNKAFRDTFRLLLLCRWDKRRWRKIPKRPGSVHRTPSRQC

Row | SMILES | Potency [1] | Potency [2] | Potency [3] | Potency [4] | Potency [5] | Potency [6] | Potency [7] | Potency [8] | Potency [9] | Potency [10] | Potency [11] | Potency [12] | Potency [13] | Potency [14] | Potency [15] | Potency [16] | Potency [17] | Potency [18] | Potency [19] | Potency [20]
1 | Nc1ccccn1 | inactive | inactive | inactive | inactive | inactive | inactive | inactive | inactive | inactive | inactive | 0.0318 µM (active) | inactive | inactive | inactive | inactive | inactive | inactive | inactive |  | 
2 | CC(=O)Oc1ccc(C(=C2CCCCC2)c2ccc(OC(C)=O)cc2)cc1 | inactive | inactive | inactive | inactive | inactive | inactive | inactive | inactive | inactive | inactive | inactive | inactive | inactive | inactive | inactive |  | inactive | inactive | inactive | inactive
3 | C=C[Si](OCC)(OCC)OCC | inactive | inactive | inactive | inactive | inactive | inactive | inactive | inactive | inactive | inactive | inactive | inactive | inactive | inactive | inactive | inactive | inactive | inactive | inactive | 
4 | CCCCCCCC/C=C\CCCCCCCC(=O)OCCOC(=O)CCCCCCC/C=C\CCCCCCCC | inactive | inactive | inactive | inactive | inactive | inactive | inactive | inactive | inactive | inactive | inactive | inactive | inactive | inactive | inactive | inactive | inactive | inactive |  | 
5 | O=[N+]([O-])c1cccc(C(F)(F)F)c1 | inactive | inactive | inactive | inactive | inactive | inactive | inactive | inactive | inactive | inactive | inactive | inactive | inactive | inactive | inactive | inactive |  | inactive | inactive | 
6 | C=C(C)C(=O)OC | inactive | inactive | inactive | inactive | inactive | inactive | inactive | inactive | inactive | inactive | inactive | inactive | inactive | inactive | inactive | inactive | inactive | inactive | inactive | 
7 | Cc1ccc2ccc(Cl)cc2n1 | inactive | inactive | inactive | inactive | inactive | inactive | inactive | inactive | inactive | inactive | inactive | inactive | inactive | inactive | inactive | inactive | inactive | inactive | inactive | 
8 | O=C(NCC(O)CO)c1c(I)c(C(=O)NCC(O)CO)c(I)c(N(CCO)C(=O)CO)c1I (stereo unspecified) | inactive | inactive | inactive | inactive | inactive | inactive | inactive | inactive | inactive | inactive | inactive | inactive | inactive | inactive | inactive | inactive | inactive | inactive | inactive | inactive
9 | CC(C)C[C@H](NC(=O)[C@H](Cc1ccccc1)NC(=O)c1cnccn1)B(O)O | 0.596 µM (active) |  |  |  |  |  | 0.89 µM (active) |  | 0.707 µM (active) | 0.0141 µM (active) | inactive |  | inactive | inactive | inactive | inactive | inactive | inactive | 0.944 µM (active) | 
10 | CCCCOC(=O)CO | inactive | inactive | inactive | inactive | inactive | inactive | inactive | inactive | inactive | inactive | inactive | inactive | inactive | inactive | inactive | inactive | inactive |  | inactive | inactive
11 | O=C(CS(=O)Cc1ccco1)NC/C=C\COc1cc(CN2CCCCC2)ccn1 (stereo unspecified) | inactive | inactive | inactive | inactive | inactive | inactive | inactive | inactive | inactive | inactive | inactive | inactive | inactive | inactive | inactive | inactive | inactive | inactive | inactive | inactive
12 | CC(C)COC(=O)CC(C(=O)OCC(C)C)S(=O)(=O)O (stereo unspecified) | inactive | inactive | inactive | inactive | inactive | inactive | inactive | inactive | inactive | inactive | inactive | inactive | inactive | inactive | inactive | inactive | inactive |  | inactive | 
13 | CC(C)C=O | inactive | inactive | inactive | inactive | inactive | inactive | inactive | inactive | inactive | inactive | inactive | inactive | inactive | inactive | inactive | inactive | inactive | inactive | inactive | inactive
14 | C[C@@]12CCC[C@H]1[C@@H]1CC[C@H]3C[C@@H](O)CC[C@]3(C)[C@H]1CC2 | inactive | inactive | inactive | inactive | inactive | inactive | inactive | inactive | inactive | inactive | inactive | inactive | inactive | inactive | inactive |  | inactive | inactive | inactive | inactive
15 | CCOC(=O)/C=C/c1ccccc1 | inactive | inactive | inactive | inactive | inactive | inactive | inactive | inactive | inactive | inactive | inactive | inactive | inactive | inactive | inactive | inactive |  | inactive | inactive | 
